From PubChem BioAssay (NCATS) come the findings set out here.

In test [1] the target is Calcium and integrin-binding protein 1 (Homo sapiens) (UniProt Q99828). Briefly: Primary qHTS for Identification of Calcium Integrin Binding Protein 1 (CIB1) Competitor (AID 1508620).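 Also: GST tagged CIB1 binding a fluorescein labelled alphaIIb integrin peptide tracer; top concentration of the series differs between compounds.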 In a few lines: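 Fluorescence polarization competition: CIB1-GST (1 uM final) preincubated with compound 15 min at room temperature, then FITC-labeled alphaIIb peptide (100 nM final) added for another 15 min. Polarization read at Ex 480/Em 540.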
Background: In qHTS, concentration-response curves come from the screen itself.

Test [2] addresses Cytochrome P450 2C9 (Homo sapiens) (UniProt P11712). Briefly: qHTS Assay for Inhibitors and Substrates of Cytochrome P450 2C9 (AID 883). Also: potency is read from the fitted curve at half-maximal effect; nearly all actives have a fitted effect of over 60% in size. In a few lines: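 Human CYP2C9 (10nM) hydroxylated Luciferin-H (100uM, at its KM) to luciferin in 25mM KPO4. Compound was preincubated 10 min at 37C, then NADPH regeneration started a 60 min reaction at 37C. Luminescence was read after detection reagent, normalized to 57uM sulphaphenazole.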

The structures appear in SMILES notation. Records with an inconclusive call do not appear. Where a call stands in place of a potency, no number is given. Activity calls are given as the source filed them. Calls follow the shape of the dose curve; as a rule, active = well fitted curve in the direction sought with a large enough effect; inconclusive = small, poorly fitted or top-dose-only effect, or another doubt; inactive = no such curve, though single readings can be large; an effect the other way counts as inactive or inconclusive.

Sequence of Calcium and integrin-binding protein 1 (Homo sapiens) (Q99828 whole entry, looked up): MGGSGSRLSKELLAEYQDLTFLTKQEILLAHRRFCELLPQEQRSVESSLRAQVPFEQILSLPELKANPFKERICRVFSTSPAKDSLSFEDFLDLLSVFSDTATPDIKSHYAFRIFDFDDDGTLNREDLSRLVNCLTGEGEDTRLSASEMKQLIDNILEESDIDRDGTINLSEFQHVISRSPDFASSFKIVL
Sequence of Cytochrome P450 2C9 (Homo sapiens) (P11712 whole entry, looked up): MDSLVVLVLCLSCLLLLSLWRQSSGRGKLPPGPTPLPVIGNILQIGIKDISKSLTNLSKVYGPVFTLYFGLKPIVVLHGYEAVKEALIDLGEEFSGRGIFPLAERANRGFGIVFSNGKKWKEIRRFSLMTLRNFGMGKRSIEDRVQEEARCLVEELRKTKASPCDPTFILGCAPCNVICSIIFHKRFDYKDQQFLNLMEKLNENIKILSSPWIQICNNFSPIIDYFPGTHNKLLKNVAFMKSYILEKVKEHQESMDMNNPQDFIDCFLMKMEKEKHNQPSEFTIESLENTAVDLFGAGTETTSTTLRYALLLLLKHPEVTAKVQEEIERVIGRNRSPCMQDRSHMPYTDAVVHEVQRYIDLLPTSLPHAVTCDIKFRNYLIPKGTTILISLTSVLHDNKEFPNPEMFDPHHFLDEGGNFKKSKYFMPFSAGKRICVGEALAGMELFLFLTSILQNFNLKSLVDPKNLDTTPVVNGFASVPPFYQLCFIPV

Take `Cc1ccnc(NC(=S)N2CCN(c3ccc(F)cc3)CC2)c1`: the Potency result in test [1] was “inactive”.

For the compound `Cn1nnnc1Sc1ncnc2scc(-c3cccc(S(C)(=O)=O)c3)c12`, the Potency entry in test [1] is “inactive”.

For the compound `CC(=O)Nc1sc2c(c1-c1ccc3nsnc3c1)CCNC2`, the Potency entry in test [1] was “inactive”.

Regarding `FC(F)(F)c1cc(-c2ccc(CNc3nc(-c4ccncc4)nc4ccccc34)cc2)ccn1`, in test [1], the Potency result was “inactive”.

As to `Cc1ccc(NC(=O)c2cnn3c(C)cc(C)nc23)c(C)c1`, the Potency entry in test [1] is “inactive”.

With `O=C(c1ccccc1O)N(Cc1ccco1)Cc1ccco1`, in test [1], the Potency result is “inactive”.

In the case of `COc1ccc(NC(=S)N2CCN(c3cccc(C(F)(F)F)c3)CC2)nc1`, in test [1], the Potency entry is “inactive”.

For the compound `NC(=O)C1CCN(c2nccc(-c3ccc(Br)cc3)n2)CC1`, the Potency entry in test [1] is “inactive”.

For the compound `Cn1c2cc(B(O)O)sc2c2cnn(Cc3c(F)cccc3F)c(=O)c21`, the Potency result in test [1] is “inactive”.

Regarding `COc1ccc(-c2nc3cccc(OC)c3c(=O)n2Cc2ccccc2)cc1COc1ccc(NC(C)=O)cc1`, the Potency result in test [1] was “inactive”.

`C=CCNc1oc(-c2cccs2)nc1C#N`: in test [1], the Potency entry was “inactive”.

With `CC(=O)Nc1sc2c(c1-c1nc3ccccc3s1)CN(C1COC1)C2`, the Potency result in test [1] is “inactive”.

Turning to `Cc1csc(CNc2ncnc3ccc(-c4ccoc4)cc23)c1`, the Potency entry in test [1] was “inactive”.

`C[n+]1cc(C(O)(c2ccccc2)c2ccccc2)n2ccccc21`: the Potency result in test [1] was “inactive”.

Take `CN(c1ccccc1)c1ccc(CNc2nn3c(=O)c4ccccc4nc3s2)cc1`: the Potency entry in test [1] was “inactive”.

As to `Cc1ccc(-c2ccc(=O)n(CC(=O)N(C)C(C)C(C)C)n2)cc1` (configuration not stated), in test [1], the Potency result was “inactive”.

In the case of `O=C1CCCC2=C1C(c1[nH]ncc1Cl)N=C(Nc1nc3cc(Br)ccc3o1)N2` (configuration not stated), the Potency result in test [1] was “inactive”.

Consider `Cc1ccnc(NC(=S)NCCNc2cccc(C(F)(F)F)c2)c1`, for which the Potency result in test [1] is “inactive”.

Regarding `CN(CCc1cnc[nH]1)c1ncnc2ccc(-c3ccc4c(c3)OCO4)cc12`, the Potency entry in test [1] is “inactive”.

In the case of `O=C(Cn1cc(CNC(=O)c2ccccc2)nn1)Nc1cc(C(F)(F)F)ccc1Cl`, the Potency result in test [1] is “inactive”.

Consider `O=[N+]([O-])c1ccc([S+](=O)([O-])N2CCN([S+](=O)([O-])c3ccc4c(c3)OCCO4)CC2)c([N+](=O)[O-])c1`, for which the Potency entry in test [1] was “inactive”.

As for `O=C(O)c1ccc(O)c2ncc(-c3ccc(N4CCOCC4)cc3)cc12`, the Potency result in test [1] is “inactive”.

Take `N#Cc1nc(Nc2cc(F)cc(Cl)c2)nc(NC2CCCC2)n1`: in test [1], the Potency result was “inactive”.

In the case of `C#Cc1nc(Nc2cccc(Cl)c2)nc(NC2CCCC2)n1`, the Potency entry in test [1] was “inactive”.

Consider `C[C@@H](N)C(=O)Nc1cccc(-c2nn3c(=O)cc(N4CCNCC4)nc3s2)c1`, for which the Potency result in test [1] was “inactive”.

In the case of `Cc1ccnc(CC(=S)N2CCN(c3cccc(C(F)(F)F)c3)CC2)c1`, the Potency result in test [1] is “inactive”.

Turning to `O=C1c2ccccc2NC(c2ccc(-c3ccccc3F)o2)N1O` (configuration not stated), the Potency result in test [1] was “inactive”.

As for `Cc1cc(C)n2ncc(C(=O)NCc3ccccc3)c2n1`, in test [1], the Potency result is “inactive”.

Turning to `c1ccc2[nH]c(-c3ccc(NCc4ccc5c(c4)OCCO5)cc3)nc2c1`, the Potency entry in test [1] was “inactive”.

As for `O=C1NS(=O)(=O)c2cc(Br)ccc21`, in test [1], the Potency entry is “inactive”.

`COc1cc(OC)cc(-c2nnc3n2N=C(c2cc(OC)ccc2OC)CS3)c1`: the Potency result in test [1] was “inactive”.

Regarding `O=C(CNC(=O)c1ccncc1)OC(C(=O)Nc1cc(C(F)(F)F)ccc1Cl)c1ccccc1` (configuration not stated), in test [1], the Potency result is “inactive”.

Consider `Cc1cc(C)n2ncc(C(=O)Nc3ccncc3)c2n1`, for which, in test [1], the Potency result was “inactive”.

Consider `CCOC(=O)c1ccoc1-c1ccc2ncnc(NCc3ccc(C)o3)c2c1`, for which the Potency result in test [1] is “inactive”.

`CC(=O)N1CCc2cc(S(=O)(=O)Nc3ccc(C)c(C)c3)ccc21`: the Potency entry in test [1] is “inactive”.

Take `NC(=O)C1CCN(c2nc(-c3ccccc3F)cs2)CC1`: the Potency result in test [1] was “inactive”.

As for `CC(C)c1cc(C(C)C)c(S(=O)(=O)Nc2cccc3cccnc23)c(C(C)C)c1`, the Potency entry in test [1] is “inactive”.

On to `O=C1NC(=O)/C(=C/c2ccco2)N1`, for which the Potency result in test [1] was “inactive”.

As to `COc1ccc2nc(-c3ccc(N(C)C)cc3)sc2c1`, the Potency entry in test [1] is “inactive”.

Consider `COc1ccc(-c2nc3ccc(Cl)cc3c(=O)n2Cc2ccccc2)cc1COc1ccc(NC(C)=O)cc1`, for which the Potency result in test [1] was “inactive”.

On to `O=C1c2ccccc2C(=O)N1c1ccncc1`, for which, in test [1], the Potency entry was “inactive”.

Consider `COc1cc2ncnc(N(C)Cc3cccs3)c2cc1-c1ccc2c(c1)OCO2`, for which, in test [1], the Potency result was “inactive”.

`COc1ccc(-n2cnc3c(c2=N)C(c2cccc(OC)c2)c2c(ccc4ccccc24)O3)cc1` (configuration not stated): the Potency result in test [1] was “inactive”.

Regarding `c1cncc(-c2ccc(CNc3nc(N4CCOCC4)nc4ccccc34)cc2)c1`, the Potency result in test [1] is “inactive”.

Consider `CN(C)c1cccc(NS(=O)(=O)c2ccc(NC(=O)Cc3ccc(Cl)c(Cl)c3)cc2)c1`, for which, in test [1], the Potency entry was “inactive”.

For `COc1ccc(OC2=NS(=O)(=O)c3ccccc32)cc1`, the Potency result in test [1] was “inactive”.

For `O=C1CCCC2=C1C(c1[nH]ncc1Cl)NC(=NCc1cccs1)N2` (configuration not stated), in test [1], the Potency result was “inactive”.

In the case of `CNc1nc(C#N)c(-c2cccc3ccccc23)o1`, the Potency entry in test [1] was “inactive”.

`Cc1ccc(NS(=O)(=O)c2ccc3c(c2)CCC(=O)N3)cc1Cl`: the Potency result in test [1] was “inactive”.

As to `Cc1ccc(C(=O)Nc2ccc(N3CCOCC3)cc2)cc1`, in test [1], the Potency result is “inactive”.

On to `O=C1CCc2cc(S(=O)(=O)Nc3ccc4c(c3)CCC4)ccc2N1`, for which the Potency result in test [1] was “inactive”.

As to `CC(=O)Nc1sc2c(c1-c1ccc(N3CCN(C(C)=O)CC3)nc1)CCNC2`, in test [1], the Potency result is “inactive”.

Take `CNc1oc(-c2cccc(Cl)c2)nc1C#N`: the Potency entry in test [1] is “inactive”.

Take `COc1ccc(C2=Nn3c(nnc3-c3ccccc3C(F)(F)F)SC2)cc1OC1CCOC1` (configuration not stated): the Potency result in test [1] was “inactive”.

Take `COc1c(Cl)cccc1NC(=O)c1c(NC(=O)Cc2ccccc2)sc2c1CCCC2`: the Potency result in test [1] was “inactive”.

Regarding `COC(=O)c1nc(Nc2cc(F)cc(F)c2)nc(NC2CCCC2)n1`, in test [1], the Potency result was “inactive”.

In the case of `COc1ccc(C(=O)N(Cc2ccccc2)Cc2cccs2)c(O)c1`, in test [1], the Potency result is “inactive”.

`Cn1nnnc1Sc1ncnc2scc(-c3ccc(C(F)(F)F)cc3)c12`: in test [1], the Potency result is “inactive”.

Take `COc1ccc(C(=O)N(Cc2ccco2)Cc2ccco2)c(O)c1`: the Potency entry in test [1] was “inactive”.

Regarding `Cc1ccnc(NC(=S)NC2CN(c3cccc(C(F)(F)F)c3)C2)c1`, in test [1], the Potency entry was “inactive”.

In the case of `O=C1NS(=O)(=O)c2cc3c(cc21)C(=O)NS3(=O)=O`, the Potency result in test [1] is “inactive”.

In the case of `Cc1ccnc(NC(=S)N[C@H]2CCN(c3cccc(C(F)(F)F)c3)C2)c1`, the Potency result in test [1] was “inactive”.

As for `COc1ccc(NC(=O)C2=C(C)NC(Nc3nc4ccccc4o3)=NC2c2ccccc2Br)cc1` (configuration not stated), the Potency entry in test [1] is “inactive”.

For the compound `CN(CC(=O)Nc1ccc(N2CCOCC2)cc1)Cc1cccc2ccccc12`, the Potency result in test [1] is “inactive”.

As for `Cc1cc(C)nc(NC(=S)N2CCN(c3ccc(Cl)cc3S(C)(=O)=O)CC2)c1`, in test [1], the Potency result is “inactive”.

As for `Oc1ccc(CNc2ccccn2)c2cccnc12`, the Potency result in test [1] was “inactive”.

With `Cc1ccc(C2=NN(CC(=O)N(C)C(C)c3ccco3)C(=O)C2)cc1` (configuration not stated), the Potency entry in test [1] was “inactive”.

`COc1cccc(-c2nnc3n2N=C(c2c(OC)cccc2OC)CS3)c1OC`: the Potency entry in test [1] was “inactive”.

For the compound `O=C(O)c1ccc2c(c1)C(=O)N([C@H](Cc1ccc(O)c(O)c1)C(=O)O)C2=O`, in test [1], the Potency result is “inactive”.

Regarding `O=c1c2ccc(F)cc2nc2sc(Nc3ccc4c(c3)CCC4)nn12`, the Potency result in test [1] was “inactive”.

Consider `COc1ccc(C2Nc3ccccc3C(=O)N2Cc2ccccc2)cc1COc1c(C)cccc1C` (configuration not stated), for which the Potency entry in test [1] is “inactive”.

`COc1cccc(C2c3c(ncn(CCCN4CCOCC4)c3=N)Oc3ccc4ccccc4c32)c1` (configuration not stated): in test [1], the Potency entry was “inactive”.

Turning to `O=S(=O)(Nc1cccc2cccnc12)c1ccccc1`, in test [1], the Potency result was “inactive”.

On to `Cc1ccc(CCCn2c(CCNC(=O)C3CCCCC3)nc3ccccc32)cc1`, for which the Potency entry in test [1] is “inactive”.

Consider `Cc1nnc(-c2cnn(C)c2N)n1CCCc1ccncc1`, for which the Potency entry in test [1] was “inactive”.

Consider `O=[S+]([O-])(Nc1nccs1)c1ccc(NCc2ccc(Cl)c(Cl)c2)cc1`, for which the Potency result in test [1] is “inactive”.

For the compound `Cc1ccnc(NC(=S)N2CCC(Nc3cccc(C(F)(F)F)c3)CC2)c1`, the Potency entry in test [1] was “inactive”.

For `O=[N+]([O-])c1ccc(-c2nc(Nc3ccc(F)c(F)c3)c3ccccc3n2)cc1`, in test [1], the Potency entry is “inactive”.

On to `CC(Nc1nc(-c2ccccc2C(F)(F)F)nc2ccccc12)c1ccc(-c2ccncc2)cc1` (configuration not stated), for which, in test [1], the Potency entry is “inactive”.

In the case of `Cc1cc(C)n2ncc(C(=O)Nc3ccc(C(F)(F)F)cc3)c2n1`, the Potency result in test [1] is “inactive”.

`CC(=O)Nc1ccc(S(=O)(=O)N2CCN(S(=O)(=O)c3c(F)cccc3F)CC2)cc1`: the Potency entry in test [1] is “inactive”.

For the compound `O=C(O)c1ccc(-c2noc(-c3ccccc3F)n2)cc1`, the Potency result in test [1] is “inactive”.

Turning to `O=C(c1cccs1)c1nonc1C(=O)c1cccs1`, the Potency result in test [1] was “inactive”.

Consider `COc1ccc(C2Nc3ccccc3C(=O)N2Cc2cccc3ccccc23)cc1COc1ccc(NC(C)=O)cc1` (configuration not stated), for which the Potency entry in test [1] is “inactive”.

Regarding `Cc1cc(N[S+](=O)([O-])c2ccc(NC(=O)Cc3ccc(F)c(F)c3)cc2)no1`, the Potency result in test [1] is “inactive”.

On to `CC(C)(C)OC(=O)Nc1ncnc2c1C(c1ccccc1)c1c(ccc3ccccc13)O2` (configuration not stated), for which the Potency entry in test [1] was “inactive”.

Turning to `Cc1cccc(CNc2ncnc3ccc(-c4ccc5c(c4)OCO5)cc23)c1`, the Potency in test [2] was 316 nM (active).
